Screening results: PubChem BioAssay, National Center for Advancing Translational Sciences (NCATS)
TbPYK inhibitor: T. brucei pyruvate kinase inhibition; Q57TT1; TbPYK enzyme, Kinase-Glo Plus ATP luminescence, 45 min; Potency, µM (doses to about 76.8 µM), without a hit: at the highest dose activity, negative = inhibition, most hits filed as inhibitors; 410,000 compounds, 0.12% hits; AID 624173; note: nearly all actives have a fitted effect of over 50% in size
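Quantitative HTS: titrated library compounds versus trypanosomal pyruvate kinase in TEA buffer (pH 7.2) containing KCl, MgCl2, BSA and Tween-20. Reactions were initiated with ADP, 130 uM final. Kinase-Glo Plus luminescence was read after 45 min at RT.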
LmPK inhibitor: blocks Leishmania mexicana pyruvate kinase activity; Potency, µM (titrated, usually from 57.5 µM), for the others: at the highest dose activity change, negative = inhibition, usual class: inhibitors; purified LmPK, Kinase-Glo ATP luminescence, 1 h; AID 1721; 290,000 compounds, 0.37% hits
Target sequence (Q27686 whole entry, looked up): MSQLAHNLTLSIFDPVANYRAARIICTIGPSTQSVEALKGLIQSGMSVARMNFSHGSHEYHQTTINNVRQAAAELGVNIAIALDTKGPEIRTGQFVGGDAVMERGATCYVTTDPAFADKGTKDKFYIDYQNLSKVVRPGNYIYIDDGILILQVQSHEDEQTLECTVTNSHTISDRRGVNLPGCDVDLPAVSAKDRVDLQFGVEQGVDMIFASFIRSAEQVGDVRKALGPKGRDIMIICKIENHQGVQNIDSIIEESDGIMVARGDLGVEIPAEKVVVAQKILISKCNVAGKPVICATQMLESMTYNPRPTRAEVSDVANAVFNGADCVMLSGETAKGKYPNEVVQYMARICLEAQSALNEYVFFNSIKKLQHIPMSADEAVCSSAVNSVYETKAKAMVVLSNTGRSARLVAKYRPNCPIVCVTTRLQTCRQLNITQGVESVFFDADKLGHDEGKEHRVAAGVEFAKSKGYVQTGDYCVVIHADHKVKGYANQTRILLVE
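Screened at intermediate enzyme activity to detect both inhibitors and activators: LmPK at 0.1 nM, with a 0.5 nM enzyme column as activation reference. PEP 0.5 mM, ADP 0.1 mM; ATP detected by luminescence after 1 h.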
RE007 growth inh: less growth of the S. pombe RE007 Vpr strain; AID 651644; Potency, µM (highest dose often 92.2 µM), inactives show at the highest dose activity change, negative = less growth, hits mostly inhibitors; S. pombe RE007 Vpr strain, BacTiter-Glo ATP luminescence, 24 h; 360,000 compounds, 0.21% hits; active = well fitted falling curve with a large enough effect; inconclusive = small, poorly fitted or top-dose-only effect; inactive = no such curve, though single readings can be large or run the other way; note: nearly all actives have a fitted effect of over 50% in size
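Fission yeast strain RE007, carrying one chromosomally integrated HIV-1 vpr copy, was seeded at OD 0.01 in PMG+AL medium with 23 nL pinned compound. After 24 h at 30 °C and 99% humidity, viability was read by BacTiter-Glo luminescence.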
Sm TGR inh: inhibitors of Schistosoma mansoni thioredoxin glutathione reductase; Potency, µM (series often up to 114 µM), for inactives: at the highest dose activity change, negative = inhibition, usual class: inhibitors; 360,000 compounds, 3% hits; Q962Y6; purified TGR, DTNB reduction, TNB absorbance 405 nm; note: nearly all actives have a fitted effect of over 60% in size
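TGR 20 nM + NADPH 100 uM (dispensed conc.), cpd preinc 15 min RT; start with NADPH (500 uM addition) then DTNB (15 mM addition). Kinetic TNB absorbance, 405 nm filter. Four-parameter Hill fit across titration.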
* = called active by the depositor; u = inconclusive; x = not tested or not shown; [ ] = another dose, or the depositor's remark. Rows were chosen to be rich in hits. Some 3% of all compounds tested hit in one or more screens of this group. Unless noted, calls come from the whole dose curve; as a rule, active = well fitted curve in the direction sought with a large enough effect; inconclusive = small, poorly fitted or top-dose-only effect, or another doubt; inactive = no such curve, though single readings can be large; an effect the other way counts as inactive or inconclusive. % is set by controls: 0 for no effect and ±100 for the full control effect; potency is the fitted concentration of half-maximal effect.

SMILES | TbPYK inhibitor | LmPK inhibitor | RE007 growth inh | Sm TGR inh
Cc1c(Cl)cccc1-n1ncc(C(=O)Nc2ccc3c(c2)OCCO3)c1C1CCN(C(=O)OC(C)(C)C)CC1 | 4% | x | x | -6%
COc1cc(CNCC(C)C)c(Br)cc1OCC(=O)NCc1ccccc1 | -2% | 6% | -13% | 28µM*
COc1cc2c(cc1OC)C1O[C@](CCCCN3C(=O)c4ccccc4C3=O)(C2)OC2=C1C(=O)CC(C)(C)C2 | x | -8%[11.5 µM] | x | 4.5µM*
COC(=O)C1=C(C(=O)OC)[C@@H]2N(C)c3ccccc3[C@@]23C[C@@H](C(=O)OC)N(S(=O)(=O)c2ccc(C#N)cc2)C3=N1 | x | -4%[11.5 µM] | x | x
O=c1ccc(-c2ccc(S(=O)(=O)Nc3cccc(F)c3)o2)n[nH]1 | 3% | -5% | 1% | u
Cc1ccc(/C=C/C(=O)O)cc1S(=O)(=O)NCc1ccco1 | 3% | -2% | -21% | 32µM*
COc1ccc(C2=C(C)C(=NCCCN3CCN(c4cc(C)ccc4C)CC3)NS2(=O)=O)cc1 | -6% | x | x | 1%
O=C(O)CCc1ccc(-c2cccs2)n1NC(=O)c1ccc(O)cc1 | -6% | 4% | -4% | -36%
O=C(CCN1CCC(c2ccccc2)C1)c1ccc2c(c1)OCCO2 (stereo not drawn) | -19% | -1% | u | 0.1µM*
CCCSc1ccc2nc(-c3ccccc3)cn2c1 | u | 6.3µM* | u | -1%
CC1CCN(C(c2ccc(N(C)C)cc2)c2nnnn2Cc2ccccc2)CC1 (stereo not drawn) | -10% | 4% | 3% | u
Cc1ccc(C(=O)NCc2ccco2)cc1Br | 0% | -3% | -23% | 45µM*
CC1(C)c2ccccc2N2CCC(=O)NC21/C=C/c1ccco1 (stereo not drawn) | -16% | -2% | -28% | 25µM*
COc1cc(Cc2ccc(N)c(OC)c2)ccc1N | 6% | 0% | -5% | -7%
O=[N+]([O-])c1ccc(C(c2sc3nc(-c4ccco4)nn3c2O)N2CCC3(CC2)OCCO3)cc1 (stereo not drawn) | -8% | x | x | 2%
CCOc1ccc2nc(/N=C/c3c(C)[nH]n(-c4ccc(C)cc4)c3=O)sc2c1 | -33% | 14µM* | 13µM* | 3%
CC(=O)c1sc(NC(=O)C2(F)C(F)(F)C(F)(F)C(F)(F)C(F)(F)C2(F)F)nc1C | -3% | 0% | -11% | 50µM*
CCCn1nc(NC(=O)c2ccco2)c2cc3ccccc3nc21 | 2% | 0% | -5% | 45µM*
CCCN1CCN(CCNC(=O)Nc2ccccc2OCC)CC1 | -4% | x | x | 1%
COc1cc(/C=C/c2nc(C#N)c(NC(C)c3ccccc3)o2)cc(OC)c1OC (stereo not drawn) | -2% | x | x | -5%
O=C(O)CNC(=O)c1ccccc1I | -2% | x | x | x
C=CCn1c(O)c(C(CC)=NCCc2ccccc2)c(=O)[nH]c1=O | x | 3% | 19%[3.69 µM] | 89µM*
O=c1c(C=NCCN2CCNCC2)c(-c2ccccc2)[nH]n1-c1ccc([N+](=O)[O-])cc1 | x | 1% | x | -5%
CC(=O)/C(=C/c1ccccc1)C(=O)Nc1ccccc1C | -10% | 1% | 0% | 45µM*
O=C(CCNc1ccccc1)c1cccc([N+](=O)[O-])c1 | 3% | 0% | 11µM* | 0.45µM*
SMILES | TbPYK inhibitor | LmPK inhibitor | RE007 growth inh | Sm TGR inh
O=C(/C=C/c1ccc(O)c(O)c1)OC(Cc1ccc(O)c(O)c1)C(=O)O (stereo not drawn) | u | -27% | 3% | 35µM*
COC(=O)c1sc(=S)sc1C(=O)OC | -12% | 3% | 32µM* | -23%
CP(=O)(Nc1cc(Cl)ccc1Cl)c1nc2c(s1)CCCC2 (stereo not drawn) | -12% | -4% | 19% | 8.9µM*
CSc1nnc(C)c(=O)n1COC(=O)/C=C/c1ccc2c(c1)OCO2 | -4% | 0%[11.5 µM] | 12% | 25µM*
Cc1ccccc1C(=O)NC(Oc1ccccc1)C(Cl)(Cl)Cl (stereo not drawn) | 2% | 4% | -6% | -7%
COc1cccc(NC(=O)CSC2=Nc3ccccc3N=C(c3ccc(F)cc3)C2)c1 | 5% | x | x | 0%
O=C(CNC(=O)Cc1ccccc1)NCC(=O)N1CCN(C(c2ccccc2)c2ccccc2)CC1 | 3% | 1% | 25% | 0%
CCN1CCN(C(=O)C(C)Nc2cc(Cl)c(OC)cc2OC)CC1 (stereo not drawn) | -2% | 1% | -5% | 20µM*
